Molecules are shown by their SMILES. Screen size: about 6,200 compounds; about 2,900 (47%) were called active. So high a share suggests a set chosen from earlier hits. Some of the results follow. Values without a mark were called inactive. Cut-off read from the data, not from the text of the source: active = inhibition above about 50%; inactive = the rest.

Results on 112 molecules are retold here after PubChem BioAssay AID1259343 (VanderVen Lab, College of Veterinary Medicine, Cornell …, 2017).

The assay can be described thus: Mycobacterium tuberculosis growth inhibition, primary screen (AID 1259343). Particulars: inhibition: at 10 µM, active compounds read high; outcome: 10 uM.
One may read the inhibition as the change of the read-out against control, counted positive when it falls. Turning to `COc1ccc(NC(=O)c2c[nH]c3c(c(C)nn3-c3ccccc3)c2=O)cc1`, the inhibition is 67.8% (active).

As to `CCOc1ccc(N=Nc2c(C)n[nH]c2C)cc1`, the inhibition is -45%.

Regarding `N#Cc1ccc(CON=Cc2ccc(OC(F)F)cc2)cc1`, the inhibition is -4.56%.

For the molecule `Clc1cccc(N2CCN(C3CCCN(Cc4ccc5nsnc5c4)C3)CC2)c1` (configuration not stated), the inhibition is 75.5% (active).

Turning to `Cc1cc(Br)ccc1NCC(=O)N1CCCCC1`, the inhibition was 95.6% (active).

As to `O=c1[nH]c2cc(Cl)ccc2c(O)c1-c1ccc(Oc2ccccc2)cc1`, the inhibition was 17.5%.

Take `Cn1ccc(CC(=O)N2CCCC(C(=O)Nc3ccc(-c4ccco4)cc3)C2)c1` (configuration not stated): the inhibition was 84.1% (active).

For `C#CCCC(C#N)(C#N)c1ncc(-c2ccc(OC)cc2)cn1`, the inhibition was 43%.

Turning to `c1csc(-c2nnc(SCc3ccc4c(c3)OCO4)n2C2CC2)c1`, the inhibition was -34.7%.

For the molecule `Cc1csc2nc(CNc3cccc(C#Cc4cccs4)c3)cc(=O)n12`, the inhibition was 60.6% (active).

`CCNCC#CCOc1ccc(C)c(C)c1`: the inhibition is -6.66%.

For `COc1ccc(OC)c(C(=O)c2coc3ccc(OC)cc23)c1`, the inhibition is 17.3%.

In the case of `CCOc1cc(S(=O)(=O)N2CCCCC2CC)ccc1Br` (configuration not stated), the inhibition is -6.56%.

On to `CC1CCN(C(=O)c2ccc(-c3ccc(F)c(F)c3)s2)CC1`, for which the inhibition was 65.3% (active).

Consider `O=C(NCCc1ccccc1Cl)c1cccc2ccnn12`, for which the inhibition was 44.4%.

Turning to `CC(C)Oc1ccc(CNC(=O)c2cc(Cl)ccc2F)cn1`, the inhibition was -0.38%.

For `COCCN=c1scc(-c2ccc(OC(F)F)cc2)n1N=CC1CC2C=CC1C2` (configuration not stated), the inhibition is 101% (active).

For the molecule `Cc1cc(NC(=O)C(C)(C)CCl)n(-c2nc(C)c(C)c(=O)[nH]2)n1`, the inhibition was 101% (active).

For `Cc1ccccc1Cc1nnc(CN(CC(C)O)c2ccccc2)o1` (configuration not stated), the inhibition is 80.1% (active).

Take `CC1CCc2nc(NC(=O)C3CCN(c4ncccn4)CC3)sc2C1` (configuration not stated): the inhibition was 90.3% (active).

In the case of `Oc1c(Cl)cc(Cl)cc1C=NNc1nc2ccccc2s1`, the inhibition is 101% (active).

With `Cc1ccc(S(=O)(=O)CCC(=O)Nc2ccc(C)c(C)c2)cc1`, the inhibition was 68% (active).

Take `Fc1ccc(Oc2cc(N3CCc4ccccc4C3)ncn2)cc1F`: the inhibition is 34.6%.

As to `Cc1cc2c(=O)n(Cc3ccco3)c(SCC(=O)c3cccs3)nc2s1`, the inhibition is 85.2% (active).

With `CS(=O)(=O)NCc1cccc(-c2ccc(C#N)s2)c1`, the inhibition is 2.92%.

With `O=S(=O)(Nc1ccc(F)cc1)c1cc(Br)ccc1Br`, the inhibition is 33.5%.

Consider `COc1cccc(C=C2N=C(c3ccccc3OC(F)F)OC2=O)c1`, for which the inhibition is 86.9% (active).

Consider `COCCNC(=O)N(C)CC1CCC(C)CC1` (configuration not stated), for which the inhibition was 8.33%.

`Cc1ccn2c(=O)nc(SCc3ccc(Cl)cc3Cl)nc2c1`: the inhibition was 31.1%.

Regarding `COc1ccc(-c2ccc(S(=O)(=O)N3CCCCCC3)cc2)cc1`, the inhibition is 81.1% (active).

As to `Cc1ccc(-c2csc3nc(C4CC4)[nH]c(=O)c23)c(C)c1`, the inhibition is 6.81%.

With `COc1cc(C(=O)Nc2ccc(-c3cnco3)cc2)ccc1C`, the inhibition was 49.6%.

In the case of `FC(F)(F)c1nnc2n1Nc1nc3ccccc3nc1S2`, the inhibition was 100% (active).

For `CC(C)n1ncc2cc(N)cnc21`, the inhibition was 83.8% (active).

As for `Cc1occc1-c1nnc(SCc2nnc(-c3ccco3)o2)o1`, the inhibition is 92.5% (active).

For `CN(C1CCCCC1)S(=O)(=O)N1CCc2ccccc21`, the inhibition was 98.1% (active).

In the case of `Nc1nc(CSc2nnc(C3CC3)n2C2CC2)nc(Nc2ccc(F)cc2)n1`, the inhibition was -0.78%.

Take `Cc1ccc(CC2CCCN(c3cn[nH]c(=O)c3Cl)C2)cc1` (configuration not stated): the inhibition was 41.4%.

Turning to `C=CCN(CC=C)C(=S)NC(=O)c1ccc(C)cc1`, the inhibition was 98.4% (active).

Regarding `CCC(Cc1c(I)cc(I)c(N)c1I)C(=O)O` (configuration not stated), the inhibition was 84.2% (active).

Turning to `Brc1c(-c2ccccc2)nc2ccccn12`, the inhibition was 40%.

For `CCOC(=O)N1CCN(C(=O)CSc2cc(-c3ccccc3)ncn2)CC1`, the inhibition was 93.6% (active).

On to `O=C(Nc1nnc(C(F)(F)F)s1)C1(c2cccc(Cl)c2)CC1`, for which the inhibition was 86.3% (active).

Consider `CCc1ccc(CN(C)C(=O)c2cc(COc3ccc(-n4cncn4)cc3)on2)cc1`, for which the inhibition was 36.7%.

Take `CCOc1ccc(C2CC(c3ccc(F)cc3)=NN2C(=O)CN(C)C2CCCCC2)cc1` (configuration not stated): the inhibition is -49.7%.

For the molecule `OCCNc1nc(-c2ccccc2)c2cc(Br)ccc2n1`, the inhibition was 3.07%.

Turning to `CC(CCc1ccccc1)NC(=O)c1c(O)nc2sccn2c1=O` (configuration not stated), the inhibition was 62.6% (active).

Take `O=c1[nH]nc(SCc2ccccc2)c(=S)[nH]1`: the inhibition is 85.6% (active).

Turning to `S=c1nc(NC2CC2)c2ccccc2[nH]1`, the inhibition was 85.5% (active).

In the case of `Cc1ccc(/C(N)=N\OC(=O)CCc2ccccc2)cc1`, the inhibition is 29.4%.

On to `Cc1cc(NC(=O)c2ccc(CN3C(=O)CC4(CCCC4)C3=O)cc2)ccc1Cl`, for which the inhibition was -6.77%.

As for `Clc1cccc(Cl)c1OCCOc1cccc2cccnc12`, the inhibition is 94.7% (active).

Consider `Cc1ccc(Nc2n[nH]nc2C(=O)Nc2ccc(C)cc2Cl)cc1`, for which the inhibition is 83.6% (active).

As to `NC1=NC(c2ccc(-c3ccccc3)cc2)n2c(nc3ccccc32)N1` (configuration not stated), the inhibition is 26.9%.

Turning to `O=C(Nc1nc(-c2nc3ccccc3s2)cs1)c1ccc([N+](=O)[O-])o1`, the inhibition was -46.3%.

Regarding `O=c1c2cc(O)ccc2oc2ccc(O)cc12`, the inhibition was 87.5% (active).

`CCCCn1nc(C)c(C(=O)NCc2ccc(Cl)s2)c1Cl`: the inhibition was -14.6%.

For the molecule `O=C(NN=Cc1ccccc1O)c1cc(C23CC4CC(CC(C4)C2)C3)[nH]n1`, the inhibition is 28.4%.

`OCCC#Cc1ccc(CN2CCCC(Nc3ccccc3)C2)cc1` (configuration not stated): the inhibition is 70.9% (active).

For `COc1ccc2c(=O)c3c(=O)n(-c4ccccc4)c(C4CCCCC4)nc3oc2c1`, the inhibition is -17.1%.

With `Brc1ccccc1CNCC1COc2ccccc2O1` (configuration not stated), the inhibition was -26.4%.

In the case of `FC(F)(F)c1ccc2c(c1)n(Cc1ccc(Cl)c(Cl)c1)c1[n+]2CCCCC1`, the inhibition is 10.6%.

In the case of `O=C(Cc1cccc(Cl)c1)N1CCOC(COc2ccc3c(c2)CCCC3)C1` (configuration not stated), the inhibition was 44%.

On to `Cn1c(=NN=C2CCCc3ccccc32)sc2ccccc21`, for which the inhibition is 85.9% (active).

On to `Clc1cccc(N2CCN(c3nnnn3-c3ccccc3)CC2)c1`, for which the inhibition was -17.8%.

For `NC(=S)Nc1ccc(F)cc1`, the inhibition is 52.9% (active).

With `Oc1ccc(CC2COCC(Cc3ccc(O)cc3)C2)cc1` (configuration not stated), the inhibition is 62.4% (active).

Regarding `O=C(Nc1cc(F)ccc1F)c1ccc(NC(=O)C2CC2)s1`, the inhibition was 23.9%.

For `O=[N+]([O-])c1cc(S(=O)(=O)Nc2cc(Cl)ccc2F)ccc1F`, the inhibition is 47.3%.

For `CSc1nc2ccc(N=Cc3ccc4ncccc4c3)cc2s1`, the inhibition was -22.5%.

As to `CCN(CC)c1ncnc2c1cnn2Cc1ccc(Cl)cc1`, the inhibition is 34.4%.

For the molecule `Cc1ccc(S(=O)(=O)NCC2COc3ccccc3C2)cc1F` (configuration not stated), the inhibition was -9.55%.

For `CCN1CCc2c(sc(NC(=O)c3cccs3)c2-c2nc3ccccc3s2)C1`, the inhibition was 52% (active).

As for `COc1ccc(C(C)NCC(O)COc2ccc(Cl)cc2Cl)cc1F` (configuration not stated), the inhibition is 41.6%.

On to `Cc1ccc(NS(=O)(=O)c2ccc(F)cc2[N+](=O)[O-])c(F)c1`, for which the inhibition is 50.2% (active).

As for `CN=c1scc(-c2cccc(Br)c2)n1N=Cc1cccc(O)c1O`, the inhibition is 17.2%.

On to `Oc1c(C(c2ccc(C(F)(F)F)cc2)N2CCOCC2)ccc2cccnc12` (configuration not stated), for which the inhibition is 104% (active).

On to `CN(C)S(=O)(=O)c1ccc(COc2cccc(Cl)c2)o1`, for which the inhibition is 49.6%.

In the case of `N#Cc1cnc(N(Cc2cccc(O)c2)CC2CC2)c(Cl)c1`, the inhibition was -4.43%.

`CC(=NNC(N)=S)C(C)=NNC(N)=S`: the inhibition was 54.6% (active).

Consider `CN(C)C(=O)c1ccc(-c2cnc3c(c2)CCN3CCCc2ccccc2)cc1`, for which the inhibition is 33.1%.

For the molecule `O=C(Nc1ccc(CNS(=O)(=O)c2c(Cl)cccc2Cl)cc1)C1CC1`, the inhibition is 27.6%.

As for `CCCc1cc(N2CC(C)CC(C)C2)n2nc3nc(C)cc(C)c3c2n1` (configuration not stated), the inhibition was -1.46%.

On to `Cc1ncc(CN(C)C(=O)c2ccc(Cl)c(Cl)c2O)s1`, for which the inhibition is 45.2%.

As to `Cn1nc([N+](=O)[O-])nc1Oc1ccc(Br)cc1`, the inhibition is 68.9% (active).

`CC(=NNS(=O)(=O)c1ccc(Br)cc1)c1ccc(Cl)s1`: the inhibition is 29.9%.

Turning to `Cc1cc(C2=NNC(=NCc3ccco3)SC2)c(C)n1Cc1ccco1`, the inhibition is -40.5%.

`CCc1c(C)nc(-c2cccc(C(F)(F)F)c2)nc1N1CCNCC1`: the inhibition was 33.2%.

On to `O=c1c(-c2ccc3c(c2)OCCO3)c(C(F)(F)F)oc2cc(O)ccc12`, for which the inhibition is 104% (active).

Consider `COCCCCC(=O)Nc1cc(C(F)(F)F)[nH]n1`, for which the inhibition was 78% (active).

Regarding `NS(=O)(=O)c1ccc2c(c1)CCN2Cc1cc(F)cc2c1OCOC2`, the inhibition is 3.61%.

For the molecule `O=C(Cn1nc(-c2ccc(F)cc2)oc1=O)N1CCSc2ccccc21`, the inhibition is 80.5% (active).

With `CCOc1ccc(N2C(=O)C3N=NN(Cc4cc(C)ccc4C)C3C2=O)cc1` (configuration not stated), the inhibition is 61.5% (active).

In the case of `Cc1cc(=O)[nH]c(-n2nc(C3CC3)cc2NC(=O)c2cccc3ccccc23)n1`, the inhibition is 99.8% (active).

As for `Cc1c(CN2CCCC(C(=O)Nc3cccc(-n4cccn4)c3)C2)[nH]c2ccccc12` (configuration not stated), the inhibition is 35.5%.

For `Cc1ccc(Oc2ccc3ncccc3c2N)c(Br)c1`, the inhibition is 14.7%.

`COc1ccc2cc(CN(C)C(=O)CCl)ccc2c1`: the inhibition entry was “inactive”.

For the molecule `Cc1cc(C)cc(NC(=O)CSc2nccn(-c3cccc(F)c3)c2=O)c1`, the inhibition was 66.8% (active).

With `COc1ccc(CN(C)C(=O)NCC2Cc3ccccc3O2)cc1` (configuration not stated), the inhibition is -43.1%.

`O=C(O)c1sc2cc(Cl)cc(Cl)c2c1Cl`: the inhibition is 92.8% (active).

Turning to `O=c1oc2ccccc2c(O)c1C(c1ccccc1O)c1c(O)c2ccccc2oc1=O`, the inhibition was 90.2% (active).

Take `Cc1c(C(=O)NCc2ccc(Cl)c(Cl)c2)sc(=O)n1CCc1ccccc1`: the inhibition is 35.6%.

Turning to `COc1ccc(-c2cc(O)cc3sc(=O)oc23)cc1`, the inhibition was 69.8% (active).

For `CCCCN=C1NN=C(C23CC4CC(CC(C4)C2)C3)C(C)S1` (configuration not stated), the inhibition is 82.7% (active).

For `CN(Cc1ccc(Cl)c(Cl)c1)C(=O)c1csc(-c2cccs2)n1`, the inhibition was 56.2% (active).

Turning to `O=C(c1cc(COc2cccc(C(F)(F)F)c2)on1)N1CCCN(c2ncccn2)CC1`, the inhibition entry is “inactive”.

In the case of `OCCN(C=NC1=NN(c2cccc(C(F)(F)F)c2)CC1)CCO`, the inhibition is 83.2% (active).

As for `Cc1cc(=O)[nH]c(-n2nc(C3CC3)cc2NC(=O)COc2ccc(F)cc2)n1`, the inhibition was 99.9% (active).

Regarding `CCNC(=O)CSc1nnc(-c2ccccc2)o1`, the inhibition was 92.3% (active).

`Cc1cc(C)n(CC(O)COc2ccc(C(C)(C)C)cc2)n1` (configuration not stated): the inhibition is 44.2%.

In the case of `Cc1ccc(C)c2c3c([nH]c12)-c1nonc1CC3`, the inhibition is 34.5%.

Take `COc1cccc(CC2(CO)CCCN(C(=O)Nc3cccc(C(F)(F)F)c3)C2)c1` (configuration not stated): the inhibition was 11%.
